# Source: PubChem
# Only a selection was taken, and hits are over-represented in it overall.
# TDP-43 tox inh – qHTS of TDP-43 Inhibitors: NCGC Sytravon Library Screen | Potency, µM (titrated, usually from 46.1 µM), hits mostly activators | AID 1347073, 2019 | yeast TDP-43 toxicity rescue, BacTiter-Glo growth, 24 h | 0.45% of 45,000 active; active = well fitted activation curve with a large enough effect; also: 0% is about no effect; nearly all actives have a fitted effect of over 55% in size
#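 TDP-43-expressing yeast, pregrown in raffinose, seeded at OD600 0.02 in galactose medium with compound for 24 hr at 30 deg C. Growth read by BacTiter-Glo luminescence, so rescue of toxicity appears as activation.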
# Starred values were filed as active, the others as inactive; i = inactive. Potency is read from the fitted curve at half-maximal effect.
SMILES,TDP-43 tox inh
CC1CCN(C(=O)CSc2nnc(-c3cccnc3)o2)CC1,i
O/N=C(/c1ccc(Cl)cc1)C1CC1c1ccccc1 (stereo unspecified),11µM*
Cc1nc2ccc(S(=O)(=O)N(C)CC(=O)Nc3ccc(C(C)C)cc3)cc2s1,i
CN(Cc1ccccc1)CC(O)COc1ccc(CNCc2ccc(Cl)s2)cc1 (stereo unspecified),i
COC(=O)c1ccc(COc2ccc(/C=N/O)cc2OC)o1,i
O=S(=O)(Nc1ccc2c(c1)OCCO2)c1c(F)cccc1F,i
COC(=O)CSc1nc(C)cc(C)c1C#N,i
CN(C)C(=O)c1ccc2c(c1[N+](=O)[O-])C(=O)c1ccccc1C2=O,10µM*
CC(=O)c1ccc(Sc2nnnn2-c2ccccc2)c([N+](=O)[O-])c1,20µM*
CC(C)Sc1nc2sc3c(c2c(=O)n1Cc1ccccc1)CCCC3,i
O=C(Nc1ccccc1Cl)C1C2CCCCC21 (stereo unspecified),i
COc1ccc(Cl)cc1C(=O)OCC(=O)N1CCCC(C)C1 (stereo unspecified),i
COc1ccc(CCC(=O)N2CCN(c3ccc([N+](=O)[O-])cc3)CC2)cc1OC,i
COc1ccccc1Oc1ccnc2cc(Cl)ccc12,i
O=[N+]([O-])c1ccc(Oc2ccc(/C=N/O)cc2)nc1,i
OC(CNc1ncnc2sccc12)c1ccccc1 (stereo unspecified),i
COc1ccc(C(=S)N2CCOCC2)cc1OC(=O)c1cc(OC)c(OC)c(OC)c1,i
Cc1sc(NC(=O)c2ccco2)nc1-c1ccccc1,13µM*
Cc1cc(NCc2ccccn2)n2ncc(-c3ccccc3)c2n1,8.9µM*
CC1(C(=O)Nc2ccc3c(c2)OCO3)CCN1Cc1csc2ccccc12 (stereo unspecified),i
COc1ccc(Cl)cc1C(=O)OCC(=O)NC1CCCC(C)C1C (stereo unspecified),18µM*
COc1ccc(NC(=O)c2ccc(NC(=O)C3COc4ccccc4O3)cc2)c(OC)c1 (stereo unspecified),i
Cn1nccc1-c1coc2c(C(=O)NCC3CCOCC3)cccc12,i
COCc1cc(C)n(CC(=O)Nc2ccc(N3CCOCC3)c(Cl)c2)c(=O)c1C#N,i
O=C(c1ccc(Cl)c(S(=O)(=O)N2CCCC2)c1)N1CCN(c2ccccc2F)CC1,i
SMILES,TDP-43 tox inh
COc1ccc(C2CCCN2CC(O)COc2ccccc2C(C)C)cc1 (stereo unspecified),i
Cc1ccc(-c2noc(CN(C(=O)c3ccc4c(c3)OCO4)C(C)C)n2)cc1,i
CCn1c(C(=O)NCc2cc(Br)ccc2OC)cc2oc3ccccc3c21,i
CCN1CCN(c2ccc(NC(=O)COc3ccc([N+](=O)[O-])cc3)cc2)CC1,i
Cc1cccc(N2CCN(C(=O)c3ccc4[nH]c(C)c(C)c4c3)CC2)c1C,i
Cc1ccccc1C(=O)NCCCNC(=O)c1ccccn1,i
O=C(NCC1CCN(C(=O)c2cccc([N+](=O)[O-])c2)CC1)c1cccc([N+](=O)[O-])c1,i
O=C(Nc1ccc(N2CCCC2)cc1)c1cccc(-c2cc3ccccc3oc2=O)c1,22µM*
Cc1cc(C)c(C)c(S(=O)(=O)NCc2ccncc2)c1C,i
O=C(NC(=S)Nc1cccc2cc(O)ccc12)c1ccccc1Br,16µM*
COc1cc(C(c2c(O)cc(C)[nH]c2=O)c2c(O)cc(C)[nH]c2=O)ccc1O,i
COCCNC(=O)CN1C(=O)NC2(CCCc3ccccc32)C1=O (stereo unspecified),i
O=C(Nc1nccs1)c1cc2c(s1)CCCCC2,7.1µM*
CCn1c(C)nc2cc(C(=O)N/N=C/c3cccc(OC)c3O)ccc21,i
CC1Cc2ccccc2N1C(=O)COC(=O)Cn1nnc(-c2ccccc2)n1 (stereo unspecified),i
COC(=O)C(NC(C)=O)(Nc1ccc(C)cn1)C(F)(F)F (stereo unspecified),i
CC(C)CNC(=O)c1cccc2c(-c3cccnc3)coc12,i
CCN(CC)c1ccc(/C=C/C(=O)c2ccc(Br)cc2)cc1,i
CSc1nnc2c(n1)OC=Nc1ccc(Br)cc1-2,i
CCc1c(C)nc2nncn2c1Nc1ccc(Cl)cc1,i
O=C(NC1CCCC1)C(c1cccnc1)N(Cc1ccccc1)C(=O)c1csnn1 (stereo unspecified),i
Cn1nnnc1N=N/C(=N/Nc1ccccc1)c1ccccc1,6.3µM*
CNc1cncc(-c2ccccc2NC(C)=O)n1,i
CCCCOC(=O)/C=C/c1ccc(OC(=O)OC)c(OC(=O)OC)c1,i
O=C(CNCc1ccc(Cl)cc1)Nc1ccc(C(=O)N2CCCCCC2)cc1,i
O=C(COC(=O)c1ccc([N+](=O)[O-])o1)NC1CCS(=O)(=O)C1 (stereo unspecified),i
Clc1c(-c2ccccc2)nc2ccccn12,i
CCCN(CC1CC1)C(=S)Nc1ccccc1F,i
O=C(Nc1ccc(C(=O)O)cc1)/C(=C\c1ccccc1)NC(=O)c1ccccc1,i
